Source: PubChem BioAssay (several laboratories)
3CLpro inhibitor – SARS-CoV 3CLpro protease inhibition | recombinant SARS-CoV 3CLpro, quenched FRET peptide cleavage | P0C6X7 | 0.14% of 290,000 active | inhibition, % at 6 µM | AID 1706; in the data active = inhibition above about 12%
PrPC TRFRET – inhibitors of human cell surface prion protein PrPC. P04156. TR-FRET read-out. inhibition, % at 13.8 µM. 0.43% of 370,000 active. AID 720596; in the data active = inhibition above about 24%; also: 0% = median of the test wells and 100% = reference compound wells
BJeLR lethal – BJeLR cell viability loss; BJeLR (HRASV12) viability, CellTiter-Glo ATP luminescence, 48 h; inhibition, % (test concentration not listed); 0.17% of 300,000 active; AID 1554; in the data active = inhibition above about 50%
PrP 5UTR inh – inhibition of PrP 5' UTR reporter expression; cell-based PrP 5' UTR mRNA reporter, plate reader; inhibition, % (test concentration not listed); 0.35% of 340,000 active; in the data active = inhibition above about 52%; also: 0 = median of the neutral control wells
PriA SSB inh – K. pneumoniae PriA-SSBct interaction inhibition; inhibition, % at 33 µM; AlphaScreen SSBct-PriA binding, biotinylated peptide; AID 1272365; 0.6% of 430,000 active; in the data active = inhibition mostly above about 37%, no sharp cut-off; inactive = mostly below about 20%;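 also: plate controls were negative control peptide for no effect and reference peptide for full effect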
PrP UTR cherry – prion 5' UTR mRNA inhibition, cherry-pick retest; cell-based prion protein 5' UTR reporter, plate reader; inhibition, % at 2.5 µM; shares compounds with PrP 5UTR inh; AID 504592; 48% of 1,100 active; in the data active = inhibition above about 54%
* hit, by the source's call; u = inconclusive; x = not tested or not shown. Compounds with a hit are over-represented: about 1.2% of the library has one in this group of screens.

SMILES	3CLpro inhibitor	PrPC TRFRET	BJeLR lethal	PrP 5UTR inh	PriA SSB inh	PrP UTR cherry
Cc1csc(NC(=O)c2ccc(N3CCCC3=O)cc2)n1	-1.7	-2.9	11.9	55.5*	0.5	u
Cc1nnc(SCC(=O)NC2CCCC2)n1-c1ccccc1	x	-1.9	x	-17.2	-11.0	x
Cc1nc(Nc2ccc(NC(=O)Nc3ccccc3Cl)cc2)cc(-n2cccn2)n1	x	x	x	x	-3.0	x
Cn1cc(NC(=O)Nc2ccc(F)cc2F)c2ccccc21	x	x	x	x	4.0	x
Cc1cccc(NC(=S)NN2CCN(C)CC2)c1C	-0.3	2.9	-4.5	-26.1	-10.8	x
Cc1cc(C)cc(N(CC(=O)N2CCn3c2nc2ccccc23)S(=O)(=O)c2c(C)noc2C)c1	-0.8	4.6	-1.8	67.2*	-16.8	-3.0
CC(C)(C)C1C/C(=C/c2ccccn2)C(=O)/C(=C/c2ccccn2)C1 (stereo not given)	-1.2	x	-0.4	91.6*	-7.5	97.0*
CCOC(=O)NC1CCc2cc(OC)c(OC)c(OC)c2-c2ccc(SC)c(=O)cc21 (stereo not given)	x	-21.3	x	57.7*	6.6	86.3*
Nc1ccc2oc(-c3cccc4ccccc34)nc2c1	2.7	2.6	2.8	51.5*	-47.1	64.8*
COC1=CC(=O)c2nc(Cl)ccc2C1=O	x	-10.0	x	x	x	x
Cc1cc(C)c(C#N)c(SCc2nnc(-c3ccccc3[N+](=O)[O-])o2)n1	-0.2	-10.3	0.1	-37.7	-1.6	x
CCOc1ccc(N(CC(=O)N2CCc3ccccc32)S(=O)(=O)c2c(C)noc2C)cc1	-1.4	-5.0	1.2	79.1*	-8.1	9.0
Cc1ccc(C(=O)NCCCn2ccnc2)o1	-7.7	-0.5	10.0	72.9*	4.5	-10.9
O=C(NCc1n[nH]c(=O)c2ccccc12)c1cncc(Br)c1	x	x	x	x	-8.0	x
Cc1n[nH]c(C)c1C(=O)NCc1nc(-c2cccn2C)no1	x	x	x	x	-11.0	x
Cc1nc2c(-c3ccccc3)cnn2c(N)c1-c1ccccc1	3.8	8.5	5.3	64.7*	-18.4	10.2
CC(C)n1c(=O)oc(=O)c2cc(Br)ccc21	x	x	x	x	-1.0	x
O=C(NCCCc1ccccc1)C1CCN(S(=O)(=O)c2cccc3cnccc23)CC1	x	x	x	x	-25.0	x
Cc1cc(C(=O)N2CC(c3nc(-c4ccco4)no3)C2)c(C)o1	x	x	x	x	5.0	x
COc1ccccc1N1C(=O)c2cccnc2C1=O	2.9	0.1	-9.9	-11.0	-6.0	x
O=[N+]([O-])c1cc(F)c(N2CCCC2)cc1N1CCc2ccccc2C1	x	x	x	x	32.8	x
COc1ccc(Nc2nc(-c3c(C)nc4ncccn34)cs2)cc1	-0.3	-0.3	x	65.5*	1.4	86.9*
CCN(CC)c1ccc(C2NC(=O)c3ccccc3N2)cc1 (stereo not given)	x	-4.4	x	60.0*	-13.9	-6.7
CCOc1ccc(Nc2nc(N)c3ccccc3n2)cc1	0.8	5.0	37.6	56.1*	12.7	41.2
COc1ccc(/C=C/C(=O)c2cc(F)ccc2OC(=O)c2ccccc2OC)cc1OC	-0.3	2.0	40.6	47.3	3.4	u
SMILES	3CLpro inhibitor	PrPC TRFRET	BJeLR lethal	PrP 5UTR inh	PriA SSB inh	PrP UTR cherry
Cc1ccc(C(=O)Nc2ccc3ncccc3c2)cc1	3.7	-0.8	14.5	55.6*	4.7	31.3
COc1cc(OC)c(NC(=O)NCc2ccnc(N3CCOCC3)n2)cc1Cl	x	x	x	x	1.0	x
CCSc1nccc(-c2nn(-c3ccc(C)cc3)ccc2=O)n1	4.3	-15.7	21.0	-34.8	-1.0	x
CCOc1ccc(-c2cc3c(SCc4ccccc4F)nccn3n2)cc1Cl	x	x	x	x	-14.0	x
O=C(c1ccccc1)N1CCSc2sccc2C1=O	-0.3	1.1	8.9	58.0*	-9.8	39.8
O=C(Nc1nc(-c2ccccn2)cs1)c1ccc(N2C(=O)CCC2=O)cc1	x	x	x	x	54.8	x
CCc1ccc(S(=O)(=O)Nc2ccc3c(c2)N(C(=O)COC)CCC3)s1	x	x	x	x	-6.0	x
COc1cc(C(=O)N2CCN(c3ccccc3)CC2)c2ccccc2n1	x	2.3	x	74.5*	5.7	87.9*
CCOC(=O)C1=CN(CC2CCCCC2)CCC1=O	x	-1.6	x	84.5*	-0.7	14.3
Cc1cc(C(=O)CCl)c(C)n1-c1cccc(F)c1	x	x	x	x	-3.0	x
O=c1c2ccccc2oc2cc(C#CC3(O)CCCCC3)ccc12	x	4.3	7.3	69.8*	-7.5	54.7*
CC(C)OC(=O)c1sc2nc(-c3ccccc3)ccc2c1N	-3.5	-5.6	3.0	54.1*	-20.2	20.2
C=CCN(CC=C)S(=O)(=O)c1ccc(NC(=S)NC(=O)/C=C/c2ccccc2)cc1	0.6	2.0	-3.9	59.1*	2.8	-9.4
Cc1ccc(Sc2c(CO)c(-c3ccccc3)nn2C)cc1	6.1	18.6	28.8	73.1*	-10.9	84.4*
c1ccc(-c2nnc(CN3CCc4ccccc43)o2)cc1	x	x	x	x	-1.0	x
COc1ccccc1C1CC(=O)Oc2cc(OC)c(OC)c(OC)c21 (stereo not given)	x	1.3	x	92.0*	-14.8	-11.7
Cc1ccc(N2C(=O)c3cccc4c(N)ccc(c34)C2=O)c2cccnc12	-5.7	-4.3	26.1	73.8*	-1.6	85.6*
N#Cc1c(NC(=O)c2ccc(S(=O)(=O)N3CCc4ccccc43)cc2)sc2c1CCC2	x	x	x	x	-6.0	x
CC1=C(C(=O)Nc2ccc(CC(=O)NCc3ccc(OC(C)C)cc3)cc2)SCCO1	-0.6	16.8	25.7	71.6*	9.6	86.6*
CN1C2CCC1/C(=C/c1ccccn1)C(=O)/C2=C\c1ccccn1	2.3	6.3	x	78.1*	-3.5	91.1*
O=C(NCCN1C(=O)S/C(=C/c2cccnc2)C1=O)c1ccc(S(=O)(=O)N2CCCC2)cc1	x	7.0	x	85.2*	-5.5	-16.9
Cc1c(C)c2ccc(OCC(=O)Nc3ccccn3)c(C)c2oc1=O	-13.2	-2.6	29.1	92.9*	2.0	94.2*
C[C@H]1O[C@@H](OC2CC[C@]3(C=O)[C@H]4CC[C@]5(C)[C@@H](C6=CC(=O)OC6)CC[C@]5(O)[C@@H]4CC[C@]3(O)C2)CC2OC(C)(C)OC21 (stereo not given in full)	-3.9	-3.6	68.7*	84.1*	-11.8	85.0*
O=C(COc1cc(Cl)c(Cl)cc1Cl)NCCN1CCOCC1	3.5	3.1	-1.5	55.2*	1.5	-23.8
CSCc1nc2scc(-c3ccccc3)c2c(=O)[nH]1	-9.2	-7.5	7.0	-2.6	-11.4	x
SMILES	3CLpro inhibitor	PrPC TRFRET	BJeLR lethal	PrP 5UTR inh	PriA SSB inh	PrP UTR cherry
CC(C)(C)c1ccc(C(=O)N2CCCCCC2=O)cc1	3.5	0.7	-0.3	58.9*	2.6	u
O=C(NCCOc1ccc(F)cc1)c1ccccc1C(F)(F)F	x	x	x	x	-7.0	x
Cc1nc(-c2ccccc2F)sc1CNC(=O)Cn1nnc2ccccc21	x	x	x	x	-6.0	x
CC(=O)c1cccc(NC(=O)c2ccn(C)n2)c1	x	x	x	x	-11.0	x
O=C(COc1ccccc1)Nc1ccc(S(=O)(=O)N2CCCCCC2)cc1	-3.9	7.3	3.0	-31.7	-16.4	x
O=C(Nc1nnc(SCc2ccc(F)cc2)s1)c1csnn1	x	x	x	x	22.0	x
